Source: PubChem
TDP1 cell noCPT: qHTS for Inhibitors of human tyrosyl-DNA phosphodiesterase 1 (TDP1): qHTS in cells in absence of CPT; DT40 Tdp1-/- hTDP1 cells, no CPT, ATP luminescence, 48 h; AID 686978, 2013; actives 15% (n = 420,000); Potency, µM (doses to about 46.2 µM), inactives show top-dose activity change, negative = growth inhibition, actives largely listed as inhibitors; also: % is scaled to controls: 0 for no effect and ±100 for the full control effect; nearly all actives have a fitted effect of over 55% in size
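Compound effects on proliferation are scored in DT40 Tdp1-/-;hTDP1 cells in the absence of CPT. ATP levels (CellTiter-Glo luminescence) are recorded after a ≥48 hr, 37 °C incubation.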
ClpP mod: qHTS Assay for Activators of ClpP. ATP-dependent Clp protease proteolytic subunit (Bacillus subtilis (strain 168)), P80244. purified B. subtilis ClpP, FRET peptide cleavage, 20 min. actives 1.9% (n = 340,000). Potency, µM (series often up to 57.5 µM), inactives show at the top dose activity change, negative = active; active = well fitted falling curve with a large enough effect; inconclusive = small, poorly fitted or top-dose-only effect; inactive = no such curve, though single readings can be large or run the other way; also: the source files actives as falling curves though it sought activators and does not explain the sign; nearly all actives have a fitted effect of over 65% in size
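Purified B. subtilis ClpP, 10 microg/mL final in Tris/HCl pH8 with KCl, BSA, glycerol and Tween-20, cleaved an Abz/nitrotyrosine-quenched decapeptide. Fluorescence (ex 320, em 430) was read at 0 and 20 min at room temperature. Delta was normalized to 5.8 microM ADEP and DMSO/no-enzyme controls.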
TDP1 block: qHTS Assay for Inhibitors of Tyrosyl-DNA Phosphodiesterase (TDP1). actives 0.28% (n = 350,000). Potency, µM (series often up to 130 µM), for the others: at the highest dose activity change, negative = inhibition, usual class: inhibitors. AID 485290, 2010. recombinant TDP1, AlphaScreen DNA substrate cleavage; also: % is scaled to controls: 0 for no effect and ±100 for the full control effect; nearly all actives have a fitted effect of over 40% in size
Target sequence (Q9NUW8 whole entry, looked up): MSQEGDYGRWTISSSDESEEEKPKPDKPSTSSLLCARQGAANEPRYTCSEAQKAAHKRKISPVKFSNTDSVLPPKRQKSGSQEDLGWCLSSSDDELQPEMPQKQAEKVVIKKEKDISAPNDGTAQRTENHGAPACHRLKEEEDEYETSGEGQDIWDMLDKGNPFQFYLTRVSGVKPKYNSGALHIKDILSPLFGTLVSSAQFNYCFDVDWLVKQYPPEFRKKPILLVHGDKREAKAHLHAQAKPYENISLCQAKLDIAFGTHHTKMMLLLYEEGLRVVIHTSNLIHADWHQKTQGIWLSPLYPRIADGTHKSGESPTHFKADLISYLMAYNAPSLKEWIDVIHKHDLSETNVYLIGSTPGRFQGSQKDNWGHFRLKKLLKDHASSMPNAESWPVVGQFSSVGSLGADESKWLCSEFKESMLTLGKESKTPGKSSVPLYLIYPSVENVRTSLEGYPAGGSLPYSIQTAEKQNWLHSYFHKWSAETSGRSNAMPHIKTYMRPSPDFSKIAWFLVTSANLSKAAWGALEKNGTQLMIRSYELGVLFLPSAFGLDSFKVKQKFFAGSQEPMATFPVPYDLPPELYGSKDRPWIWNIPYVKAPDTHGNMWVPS
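E. coli-derived human Tdp1, 1 nM final. Cpd preinc 15 min RT; substrate 15 nM final, 5 min RT; AS bead mix 10 ug/ml final, 10 min RT. Signal loss = tyrosine-FITC cleavage. No-enzyme wells = max signal.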
DT40 TDP1 CPT: qHTS for Inhibitors of human tyrosyl-DNA phosphodiesterase 1 (TDP1): qHTS in cells in presence of CPT | actives 12% (n = 420,000) | AID 686979, 2013 | Potency, µM (top dose mostly 46.2 µM), without a hit: top-dose activity change, negative = growth inhibition, hits mostly inhibitors | chicken DT40 Tdp1-/-;hTDP1 cells + 20 nM CPT, ATP luminescence, 48 h; also: % is scaled to controls: 0 for no effect and ±100 for the full control effect; nearly all actives have a fitted effect of over 55% in size
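Chicken DT40 Tdp1-/- cells complemented with human TDP1, 400 cells/well, exposed to compounds plus 20 nM camptothecin for at least 48 h at 37 C; viability read as ATP content by CellTiter-Glo luminescence.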
* hit, by the source's call; [ ] = dose if it differs, or a comment. Compounds with a hit are over-represented: about 17% of the library has one in this group of screens. Unless noted, calls follow the shape of the dose curve; as a rule, active = well fitted curve in the direction sought with a large enough effect; inconclusive = small, poorly fitted or top-dose-only effect, or another doubt; inactive = no such curve, though single readings can be large; an effect the other way counts as inactive or inconclusive. Potency is read from the fitted curve at half-maximal effect.

CSc1ccc(CCNC(=O)Cn2ncn3c(cc4ccccc43)c2=O)cc1 was read as TDP1 cell noCPT -12.1%, ClpP mod 20µM*, TDP1 block 5.9% and DT40 TDP1 CPT -19.2%.
For BrC(=C\c1ccccc1)/C=N/n1cnnc1 the results were TDP1 cell noCPT 0.581µM*, ClpP mod 0.7%, TDP1 block -2.5% and DT40 TDP1 CPT 0.291µM*.
Screening COc1ccc(C(=O)c2[nH]c(N)c(C(=O)NCCc3c[nH]c4ccccc34)c2-c2ccc(Br)cc2)cc1 returned TDP1 cell noCPT 20.6µM*, ClpP mod -2.9% and DT40 TDP1 CPT inconclusive.
O=C(c1cccnc1)N1N=C(C2CCCCC2)CC1(O)C(F)(F)F (centres undefined) was read as TDP1 cell noCPT 8.2µM*, TDP1 block 4.8% and DT40 TDP1 CPT 6.51µM*.
Screening Clc1ccc(N=c2ssnc2Cl)cc1 returned TDP1 cell noCPT 14.6µM*, ClpP mod 2.0%, TDP1 block 14.0%[56.1 µM] and DT40 TDP1 CPT 10.3µM*.
For CC(C)c1ccc(C(C)NC(=S)NC2CCCCC2)cc1 (centres undefined) the results were TDP1 cell noCPT 4.61µM*, ClpP mod -0.2%, TDP1 block 2.9% and DT40 TDP1 CPT 18.4µM*.
COc1ccc(NC(=O)c2c(C)noc2C(C)C)cc1S(=O)(=O)N1CCCCC1 was read as TDP1 cell noCPT inconclusive, ClpP mod 1.2%, TDP1 block 1.8% and DT40 TDP1 CPT -14.6%.
`CC(C)C1C(=O)N(Cc2cn(CCC3OCCCO3)nn2)CCS(=O)(=O)N1Cc1ccc(-c2ccc(Cl)nc2)cc1` (centres undefined) gave TDP1 cell noCPT 23.1µM*, ClpP mod -2.2% and DT40 TDP1 CPT inconclusive.
For COc1ccc(S(=O)(=O)NCCc2sc(-c3cccc(F)c3)nc2C)cc1 the results were TDP1 cell noCPT 20.6µM*, ClpP mod 3.7%, TDP1 block 2.8% and DT40 TDP1 CPT 16.4µM*.
Screening CCOC(=O)C1(Cc2ccccc2C(F)(F)F)CCN(Cc2ccon2)CC1 returned TDP1 cell noCPT 14.6µM*, TDP1 block 5.6% and DT40 TDP1 CPT inconclusive.
Screening Cc1ccc(NC(=O)CCC(=O)OCC(=O)c2ccc(Oc3ccc([N+](=O)[O-])cc3)cc2)cc1C returned TDP1 cell noCPT -13.4%, ClpP mod -1.0%, TDP1 block 0.0% and DT40 TDP1 CPT -10.5%.
For COc1ccc(NC(=O)c2ccc(Cl)c(S(=O)(=O)N3CCc4ccccc4C3)c2)cn1 the results were TDP1 cell noCPT 23.1µM*, ClpP mod -18.4%, TDP1 block 8.2% and DT40 TDP1 CPT 20.6µM*.
CCOC(=O)C1=C(O)C(=O)NC(c2ccccc2)=C(OC2CCCCC2)C1 was read as TDP1 cell noCPT 23.1µM*, ClpP mod 0.5%, TDP1 block 3.8% and DT40 TDP1 CPT inconclusive.
`CC(C)(C)CN1C(=O)C(=O)NC[C@@H]1Cc1ccc(O)cc1` gave TDP1 cell noCPT -13.1%, ClpP mod -1.5%, TDP1 block 0.0% and DT40 TDP1 CPT 1.7%.
Screening Cc1cccc(N2CCN(C(=O)c3c(C)nn(Cc4ccccc4Cl)c3C)CC2)c1C returned TDP1 cell noCPT 10.3µM*, ClpP mod -3.5%, TDP1 block 3.5% and DT40 TDP1 CPT 9.2µM*.
For Nc1nonc1C(=O)NCCNCc1ccccc1OCc1ccccc1F the results were TDP1 cell noCPT 20.6µM*, ClpP mod -0.7%, TDP1 block 7.4% and DT40 TDP1 CPT inconclusive.
CC(C)(C)Nc1nc(Cl)nc(NCc2ccccc2)n1 was read as TDP1 cell noCPT inconclusive and DT40 TDP1 CPT 18.4µM*.
Screening C/C=C(/C)C(=O)O[C@H]1[C@@H](O)c2c(ccc3ccc(=O)oc23)OC1(C)C returned TDP1 cell noCPT -29.4%, ClpP mod 3.8%, TDP1 block 0.0% and DT40 TDP1 CPT inconclusive.
CC(NC(=O)CN1C(=O)COc2ccc(S(=O)(=O)N3CCCCCC3)cc21)c1ccccc1 (centres undefined) was read as TDP1 cell noCPT inconclusive, ClpP mod -1.5%, TDP1 block 3.5% and DT40 TDP1 CPT inconclusive.
Screening O=C(/C=C/c1ccc(O)c(O)c1)c1ccc(S(=O)(=O)N2CCCCCC2)cc1 returned TDP1 cell noCPT 5.17µM*, ClpP mod 1.7%, TDP1 block 9.1% and DT40 TDP1 CPT 4.61µM*.
For CN(Cc1ccccc1)c1nc2c(S(=O)(=O)c3ccccc3)nnn2c2ccsc12 the results were TDP1 cell noCPT -21.7%, ClpP mod -0.6%, TDP1 block 2.6% and DT40 TDP1 CPT 1.3%.
Screening CC(O)CNCCCOc1ccc(Cl)cc1C(C)(C)C (centres undefined) returned TDP1 cell noCPT 13µM*, TDP1 block 0.0% and DT40 TDP1 CPT 13µM*.
Screening CCc1nc2c(OCc3ccc(C(F)(F)F)cc3)cccn2c1N(C)C(=O)c1ccncc1 returned TDP1 cell noCPT 16.4µM*, ClpP mod 1.7% and DT40 TDP1 CPT 16.4µM*.
`CCOC(=O)c1cccc(NC(=O)c2c(N)n(C)c(=O)[nH]c2=O)c1` gave TDP1 cell noCPT -0.2%, ClpP mod -3.4% and DT40 TDP1 CPT -1.2%.
For O=C(c1cc(-c2ccccc2)n[nH]1)N1CCc2c([nH]c3ccccc23)C1c1ccccn1 (centres undefined) the results were TDP1 cell noCPT 20.6µM*, TDP1 block 8.6% and DT40 TDP1 CPT 18.4µM*.
For CCc1ccc2[nH]c(=O)c(C(c3nnnn3CCOC)N3CCN(c4ccccc4)CC3)cc2c1 (centres undefined) the results were TDP1 cell noCPT 18.4µM*, ClpP mod inconclusive, TDP1 block 7.7% and DT40 TDP1 CPT inconclusive.
`CNc1ccc(Br)cc(C(=O)/C=C/c2cccc(OC)c2OC)c1=O` gave TDP1 cell noCPT 1.2%, ClpP mod -1.4%, TDP1 block 3.6%[56.1 µM] and DT40 TDP1 CPT -13.4%.
Screening COc1cccc(CNC(=O)Cn2c(=O)n3nc(-c4cccc(F)c4)nc3c3ccccc32)c1 returned TDP1 cell noCPT -13.4%, ClpP mod -2.0%, TDP1 block 2.6% and DT40 TDP1 CPT -5.7%.
Cc1ccccc1NC(=O)c1c(C)oc2ccc(O)c(CN3CCCC(C)C3)c12 (centres undefined) was read as TDP1 cell noCPT 20.6µM*, ClpP mod -0.5%, TDP1 block 1.2% and DT40 TDP1 CPT 10.3µM*.
`CC(=O)Oc1ccc(/C=N/NC(=O)c2ccc(N(C)S(=O)(=O)c3ccccc3)cc2)cc1` gave TDP1 cell noCPT inconclusive and DT40 TDP1 CPT -0.3%.
Screening Cc1ccc2nc(-c3ccccc3)nn2c1 returned TDP1 cell noCPT inconclusive and DT40 TDP1 CPT 6.1%.
Screening COc1ccc(Cl)cc1NC(=O)CN(C)C(=O)c1cn2ccccc2n1 returned TDP1 cell noCPT inconclusive, ClpP mod -9.2%, TDP1 block -0.3% and DT40 TDP1 CPT inconclusive.
Cn1c(N)c(C(=O)COC(=O)C2(c3ccccc3F)CCCC2)c(=O)n(C)c1=O was read as TDP1 cell noCPT inconclusive, ClpP mod 0.6%, TDP1 block -2.0% and DT40 TDP1 CPT inconclusive.
COc1ccc(N(CC(=O)NCc2cccs2)S(=O)(=O)c2ccc(C(C)=O)cc2)cc1 was read as TDP1 cell noCPT inconclusive, ClpP mod -3.0% and DT40 TDP1 CPT 0.2%.
CCn1c(CN2CCN(Cc3ccc(C)cc3)C(CCO)C2)nc2ccccc21 (centres undefined) was read as TDP1 cell noCPT inconclusive, TDP1 block 5.4% and DT40 TDP1 CPT -1.5%.
For Fc1ccc2c(c1)-c1c(cnc3cc(-c4ccc(Cl)cc4)nn13)CO2 the results were TDP1 cell noCPT -5.2%, ClpP mod -5.0%, TDP1 block 3.2% and DT40 TDP1 CPT -2.3%.
